SMILES strings stand for the structures. Several values for one entry are separate records, joined by “and”; a condition that tells them apart may be missing. Identical values can stand only once. Inconclusive results are not listed. Activity calls are given as the source filed them. Unless noted, calls come from the whole dose curve; as a rule, active = well fitted curve in the direction sought with a large enough effect in the repeat runs; inconclusive = weak or mixed curves; inactive = no such curve, though single readings can be large; an effect the other way counts as inactive or inconclusive.

Test [1] can be described thus: qHTS assay to identify small molecule antagonists of the glucocorticoid receptor (GR) signaling pathway - cell viability counter screen (AID 720693). Note: nearly all actives have a fitted effect of over 55% in size. Note: potency is the fitted concentration of half-maximal effect.
Test [2] is described as follows: qHTS assay for identifying genotoxic compounds that show differential cytotoxicity against isogenic chicken DT40 cell lines with known DNA damage response pathways - Rev3 mutant cell line (AID 743014). Note: nearly all actives have a fitted effect of over 55% in size. Note: potency is the fitted concentration of half-maximal effect.
The nature of test [3]: qHTS assay for identifying genotoxic compounds that show differential cytotoxicity against isogenic chicken DT40 cell lines with known DNA damage response pathways - Rad54/Ku70 mutant cell line (AID 743015). Note: nearly all actives have a fitted effect of over 60% in size. Note: potency is the fitted concentration of half-maximal effect. In general terms: In qHTS, concentration-response curves come from the screen itself.
Test [4] can be described thus: qHTS assay to identify small molecule antagonists of the androgen receptor (AR) signaling pathway - cell viability counter screen (AID 743033; note: nearly all actives have a fitted effect of over 45% in size; note: potency is the fitted concentration of half-maximal effect).
Test [5] is described as follows: qHTS assay to identify small molecule antagonists of the androgen receptor (AR) signaling pathway using the MDA cell line - cell viability counter screen (AID 743041; note: nearly all actives have a fitted effect of over 45% in size; note: potency is the fitted concentration of half-maximal effect). Summed up: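 Compound exposure lasted 16 h at 37C in MDA-kb2 AR-luc cells stimulated with R1881. Protease-based CellTiter-Fluor reagent was applied for the final 30 min and fluorescence measured.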

The nature of test [6]: qHTS assay to identify small molecule antagonists of the thyroid receptor (TR) signaling pathway - cell viability counter screen (AID 743064). Note: nearly all actives have a fitted effect of over 50% in size. Note: potency is the fitted concentration of half-maximal effect. In outline: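 In rat pituitary GH3.TRE-Luc reporter cells co-exposed to compound and 1 nM T3 for 23.5 h, cytotoxicity was assessed with CellTiter-Fluor in the same wells, read by fluorescence.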
The subject of test [7] is thyroid hormone receptor (rat, GH3 cells). Kind of test: qHTS assay to identify small molecule agonists of the thyroid receptor (TR) signaling pathway (AID 743066; calls by dose curve).
For test [8], the target named is Estrogen receptor (Homo sapiens) (UniProt P03372). Nature of the test: qHTS assay to identify small molecule antagonists of the estrogen receptor alpha (ER-alpha) signaling pathway (AID 743069; active = well fitted curve in the direction sought with a large enough effect in the signal ratio in the repeat runs, not every such curve was filed as active; the % refers to the signal ratio). In outline: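 In this cell-based reporter format, GripTite HEK293 cells harbouring ER-alpha-UAS-bla were grown overnight with 2% charcoal-stripped FBS, dosed with DMSO-dissolved compounds, then challenged with 17beta-estradiol. After 18 hr at 37C, beta-lactamase activity was detected by FRET fluorescence.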
Sequence of Estrogen receptor (Homo sapiens) (P03372 whole entry, looked up): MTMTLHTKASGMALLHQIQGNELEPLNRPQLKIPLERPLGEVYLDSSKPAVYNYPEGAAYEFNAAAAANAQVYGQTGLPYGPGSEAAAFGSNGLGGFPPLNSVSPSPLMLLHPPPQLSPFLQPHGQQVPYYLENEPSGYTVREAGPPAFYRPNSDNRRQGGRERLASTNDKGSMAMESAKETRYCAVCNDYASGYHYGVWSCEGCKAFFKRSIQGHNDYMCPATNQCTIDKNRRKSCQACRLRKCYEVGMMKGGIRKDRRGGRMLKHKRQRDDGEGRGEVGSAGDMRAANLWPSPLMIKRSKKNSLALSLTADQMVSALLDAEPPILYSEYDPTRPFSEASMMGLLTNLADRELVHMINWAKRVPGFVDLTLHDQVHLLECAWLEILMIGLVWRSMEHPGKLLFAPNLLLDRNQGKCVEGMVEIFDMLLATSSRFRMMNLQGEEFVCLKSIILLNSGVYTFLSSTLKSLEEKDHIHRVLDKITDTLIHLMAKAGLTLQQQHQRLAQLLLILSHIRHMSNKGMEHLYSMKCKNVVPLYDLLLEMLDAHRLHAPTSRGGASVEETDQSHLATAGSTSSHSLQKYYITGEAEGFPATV

Test [9] in a line: qHTS assay to identify small molecule antagonists of the estrogen receptor alpha (ER-alpha) signaling pathway - cell viability counter screen (AID 743074; calls by dose curve; note: nearly all actives have a fitted effect of over 45% in size; note: potency is the fitted concentration of half-maximal effect).
The target in test [10] is Estrogen receptor (Homo sapiens) (UniProt P03372). Nature of the test: qHTS assay to identify small molecule agonists of the estrogen receptor alpha (ER-alpha) signaling pathway (AID 743075; calls by dose curve).
Test [11] shares this target. Kind of test: qHTS assay to identify small molecule agonists of the estrogen receptor alpha (ER-alpha) signaling pathway using the BG1 cell line (AID 743079). Note: nearly all actives have a fitted effect of over 20% in size. Note: potency is the fitted concentration of half-maximal effect.
Test [12] is described as follows: qHTS assay to identify small molecule antagonists of the estrogen receptor alpha (ER-alpha) signaling pathway using the BG1 cell line (AID 743080; calls by dose curve;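 note: BG1 cells stimulated with 17beta-estradiol alongside compound; nearly all actives have a fitted effect of over 25% in size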; note: potency is the fitted concentration of half-maximal effect). Summed up: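 After 5 days in phenol-red-free 10% charcoal-stripped FBS medium, BG1-Luc-4E2 cells were seeded, left 24 h at 37 C, co-treated with compounds and 17beta-estradiol for 21.5 h, then assayed for viability and luciferase.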

Test [13] is described as follows: qHTS assay to identify small molecule antagonists of the estrogen receptor alpha (ER-alpha) signaling pathway using the BG1 cell line - cell viability counter screen (AID 743081).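 Note: compound given together with 17beta-estradiol as the ER stimulus; nearly all actives have a fitted effect of over 45% in size.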 Note: potency is the fitted concentration of half-maximal effect.
Another test deals with Aromatase (Homo sapiens) (UniProt P11511). Kind of test: qHTS assay to identify aromatase inhibitors (AID 743083). Note: nearly all actives have a fitted effect of over 55% in size. Note: potency is the fitted concentration of half-maximal effect.
Sequence of Aromatase (Homo sapiens) (P11511 whole entry, looked up): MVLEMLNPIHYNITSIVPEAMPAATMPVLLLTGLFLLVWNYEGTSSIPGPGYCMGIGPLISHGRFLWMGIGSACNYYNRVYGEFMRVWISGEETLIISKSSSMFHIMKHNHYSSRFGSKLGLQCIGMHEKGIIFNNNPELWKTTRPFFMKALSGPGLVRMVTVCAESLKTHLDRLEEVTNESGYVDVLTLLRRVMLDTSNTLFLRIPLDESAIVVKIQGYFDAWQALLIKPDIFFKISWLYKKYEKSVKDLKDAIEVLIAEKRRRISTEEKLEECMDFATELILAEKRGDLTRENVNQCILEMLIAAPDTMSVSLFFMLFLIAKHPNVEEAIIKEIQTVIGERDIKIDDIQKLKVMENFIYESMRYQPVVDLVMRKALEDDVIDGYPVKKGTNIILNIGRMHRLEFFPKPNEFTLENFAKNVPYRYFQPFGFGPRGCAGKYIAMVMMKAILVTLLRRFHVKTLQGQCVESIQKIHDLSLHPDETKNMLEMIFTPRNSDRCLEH
A short description of test [14]: qHTS assay to identify small molecule antagonists of the thyroid receptor (TR) signaling pathway (AID 743065). Note: nearly all actives have a fitted effect of over 55% in size. Note: potency is the fitted concentration of half-maximal effect. In outline:
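GH3.TRE-Luc rat pituitary cells (two TREs driving luciferase) were dosed with compound, then stimulated with 1 nM T3 (final) for 23.5 h at 37 C. ONE-Glo luminescence was the read-out, with CellTiter-Fluor fluorescence as the cytotoxicity counter-screen.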

For test [15], the target named is Androgen receptor (Homo sapiens) (UniProt P10275). Kind of test: qHTS assay to identify small molecule agonists of the androgen receptor (AR) signaling pathway (AID 743036; active = well fitted activation curve with a large enough effect in the signal ratio in the repeat runs, with a control signal flat, not every such curve was filed as active; the % refers to the signal ratio). In outline: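 Cell-based FRET reporter assay: HEK293 line with a UAS-beta-lactamase construct, compounds added in DMSO, 16 h exposure at 37C, then 2 h substrate step at room temperature and fluorescence intensity read.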
Sequence of Androgen receptor (Homo sapiens) (P10275 whole entry, looked up): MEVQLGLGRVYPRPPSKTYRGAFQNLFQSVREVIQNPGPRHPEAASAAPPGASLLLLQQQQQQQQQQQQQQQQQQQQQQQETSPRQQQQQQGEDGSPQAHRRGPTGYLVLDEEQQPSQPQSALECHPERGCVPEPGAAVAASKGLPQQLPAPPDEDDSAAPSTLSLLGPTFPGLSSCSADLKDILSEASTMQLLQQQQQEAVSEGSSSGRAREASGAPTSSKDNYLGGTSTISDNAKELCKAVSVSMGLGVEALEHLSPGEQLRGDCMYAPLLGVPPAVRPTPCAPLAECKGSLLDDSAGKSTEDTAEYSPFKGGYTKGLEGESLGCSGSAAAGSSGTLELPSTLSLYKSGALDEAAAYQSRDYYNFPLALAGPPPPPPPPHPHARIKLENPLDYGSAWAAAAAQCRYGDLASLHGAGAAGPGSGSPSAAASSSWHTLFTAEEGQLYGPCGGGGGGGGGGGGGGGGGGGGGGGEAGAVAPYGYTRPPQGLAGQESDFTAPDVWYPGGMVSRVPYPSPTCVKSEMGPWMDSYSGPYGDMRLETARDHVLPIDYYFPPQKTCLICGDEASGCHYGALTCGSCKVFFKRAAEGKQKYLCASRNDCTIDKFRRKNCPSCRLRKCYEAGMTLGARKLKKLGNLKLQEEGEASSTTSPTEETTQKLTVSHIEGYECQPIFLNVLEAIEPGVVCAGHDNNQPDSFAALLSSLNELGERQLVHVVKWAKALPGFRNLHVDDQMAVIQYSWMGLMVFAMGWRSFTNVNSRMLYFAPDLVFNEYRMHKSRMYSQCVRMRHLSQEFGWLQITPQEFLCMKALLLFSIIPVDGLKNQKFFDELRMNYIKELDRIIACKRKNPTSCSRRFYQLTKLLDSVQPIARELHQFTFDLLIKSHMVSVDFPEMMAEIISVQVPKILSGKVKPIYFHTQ

The target is the same in test [16]. Kind of test: qHTS assay to identify small molecule agonists of the androgen receptor (AR) signaling pathway using the MDA cell line (AID 743040; note: nearly all actives have a fitted effect of over 20% in size). In outline:
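Testing was done with the MDA-kb2 AR-luc line, a human breast carcinoma stably transfected with MMTV-luciferase containing AR and GR response elements. Cells were exposed 16 h at 37C before ONE-Glo luminescence detection.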

The target is the same in test [17]. Nature of the test: qHTS assay to identify small molecule antagonists of the androgen receptor (AR) signaling pathway using the MDA cell line (AID 743042; note: nearly all actives have a fitted effect of over 55% in size; note: potency is the fitted concentration of half-maximal effect). In outline: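 MDA-kb2 breast carcinoma cells carrying MMTV-luciferase (AR/GR responsive) were co-treated with compounds and the agonist R1881 for 16 h at 37C. Inhibition read as ONE-Glo luminescence; CellTiter-Fluor fluorescence measured in parallel for cytotoxicity.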

For test [18] the target is unchanged. Kind of test: qHTS assay to identify small molecule antagonists of the androgen receptor (AR) signaling pathway (AID 743035; active = well fitted inhibition curve with a large enough effect in the signal ratio in the repeat runs, not every such curve was filed as active; the % refers to the signal ratio). In outline:
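Quantitative HTS of the Tox21 10K library used HEK293 AR-UAS-bla cells stimulated with R1881 alongside compound for 16 h at 37C, followed by beta-lactamase FRET detection (LiveBLAzer B/G, 2 h, RT).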

As to `CC(C)COC(=O)OCN1C(=O)CN(CCN2CC(=O)N(COC(=O)OCC(C)C)C(=O)C2)CC1=O`, the Potency entry in test [1], in test [2], in test [4], in test [5], in [6] and in [7] was “inactive” in each case. Also, the Potency result in test [8], in [9], in [10], in test [11], in [12] and in test [13] was “inactive” each time. Moreover, the Potency result with Aromatase (Homo sapiens) is “inactive”. For the same compound, the Potency in test [3] was 188 nM (active).

In the case of `OCl`, the Potency entry in test [1], in test [2], in [3], in test [4], in [5] and in test [6] was “inactive” throughout. Also, the Potency entry in test [14], in test [7], in test [8], in test [9], in test [10] and in test [11] was “inactive” each time. Besides, the Potency entry (in test [12]; in test [13]; with Aromatase (Homo sapiens)) was “inactive” each time.

On to `NC(=O)C1c2ccccc2CCc2ccccc21`, for which the Potency entry in test [1], in test [3], in [4], in test [15], in test [16] and in test [5] was “inactive” throughout. For the same compound, the Potency result in test [17], in test [6], in [14], in test [7], in test [8] and in [9] was “inactive” each time. Moreover, the Potency entry (in test [10]; in test [11]; in [12]; in [13]; in the test with Aromatase (Homo sapiens)) was “inactive” throughout.

For the compound `N[C@@H](Cc1ccc(O)c(O)c1)C(=O)O`, the Potency result in test [1], in test [2], in test [3], in [4], in test [5] and in test [14] was “inactive” each time. Moreover, the Potency result (in test [7]; in test [9]; in [13]; with Aromatase (Homo sapiens)) was “inactive” each time.

Turning to `O=S(=O)(O)CC(S)CS` (stereo unspecified), the Potency result in [1], in test [4], in test [18], in test [16], in [5] and in [17] was “inactive” in each case. Moreover, the Potency entry (in test [6]; in test [7]; in test [9]; in test [13]; with Aromatase (Homo sapiens)) was “inactive” each time. Also, in [3], the Potency was 3760 nM (active).

Turning to `Cc1cc(N)c2ccccc2[n+]1CCCCCCCCCC[n+]1c(C)cc(N)c2ccccc21`, the Potency result in test [1], in test [7] and in [10] was “inactive” in each case. In addition, the Potency in [2] is 2.54 µM (active); in test [3], 2850 nM (active); in test [5], 7.49 µM (active); in test [14], 11.4 µM (active); in test [9], 8.11 µM (active).

Turning to `NC(N)=NCc1cccc(I)c1`, the Potency entry in test [1], in [4], in [7], in test [8], in test [9] and in test [10] was “inactive” each time. For the same compound, the Potency result (in test [13]; with Aromatase (Homo sapiens)) was “inactive” throughout. Moreover, the Potency is 8.41 µM (active) and 11.9 µM (active) in [2]; 6.68 µM (active) and 7.5 µM (active) in test [3]; 21.1 µM (active) and 11.9 µM (active) in test [12].

Take `N[C@@H](Cc1cnc[nH]1)C(=O)O`: the Potency entry in test [1], in [3], in [4], in test [15], in test [16] and in test [5] was “inactive” in each case. For the same compound, the Potency result in [17], in test [6], in [14], in test [7], in test [9] and in test [13] was “inactive” in each case. Also, the Potency result with Aromatase (Homo sapiens) is “inactive”.

Turning to `O=C1CCC(c2ccc(-n3ccnc3)cc2)=NN1`, the Potency entry in [1], in test [2], in test [3], in test [4], in [5] and in test [6] was “inactive” throughout. For the same compound, the Potency entry in test [14], in [7], in test [8], in [10], in test [11] and in [12] was “inactive” each time. Further, the Potency result in [13] is “inactive”. In addition, the Potency with Aromatase (Homo sapiens) was 6.68 µM (active).

As to `NS(=O)(=O)c1cc(Cl)c(Cl)c(S(N)(=O)=O)c1`, the Potency entry in [1], in test [2], in [3], in test [5], in test [6] and in test [14] was “inactive” each time. For the same compound, the Potency entry (in test [7]; in [9]; in [13]; in the test with Aromatase (Homo sapiens)) was “inactive” each time.

Regarding `OCC1(CO)COC(C(Cl)(Cl)Cl)OC1`, the Potency entry in test [1], in test [2], in test [3], in test [5], in [6] and in [14] was “inactive” throughout. Also, the Potency entry in [7], in test [8], in [9], in test [10], in test [11] and in test [12] was “inactive” in each case. Further, the Potency entry (in [13]; in the test with Aromatase (Homo sapiens)) was “inactive” throughout.

As to `O=C1CCC(c2ccccc2)(C2CCN(Cc3ccccc3)CC2)C(=O)N1` (stereo unspecified), the Potency entry in test [1], in [2], in test [4], in test [5], in [14] and in test [7] was “inactive” each time. For the same compound, the Potency result in test [8], in test [9], in [10], in test [11], in [12] and in [13] was “inactive” each time. Moreover, the Potency entry with Aromatase (Homo sapiens) was “inactive”.

As to `CC/C=C\C/C=C\C/C=C\C/C=C\C/C=C\CCCC(=O)O`, the Potency entry in test [1], in test [2], in test [3], in [4], in test [5] and in test [7] was “inactive” throughout. Also, the Potency result in [8], in test [9], in test [10], in [11], in test [12] and in test [13] was “inactive” in each case. The Potency entry in the test with Aromatase (Homo sapiens) was “inactive”.

Consider `CCCCCCCCCC[N+](C)(CCCCCCCCCC)CCC[Si](OC)(OC)OC`, for which the Potency entry in [1], in test [7], in [11], in [12] and in [13] was “inactive” each time. Moreover, the Potency in test [2] was 7.7 µM (active); in test [3], 7700 nM (active); in test [4], 43.6 µM (active); in [6], 21.7 µM (active); in test [14], 21.7 µM (active); in test [9], 49 µM (active). Moreover, the Potency with Aromatase (Homo sapiens) was 61.1 µM (active).

For `C[C@]12O[C@H](C[C@]1(O)CO)n1c3ccccc3c3c4c(c5c6ccccc6n2c5c31)CNC4=O`, the Potency in [1] is 3.01 µM (active); in test [2], 0.376 µM (active); in test [3] it was 376 nM (active); in test [5] it was 11.9 µM (active); in [17] it was 2.98 µM (active); in test [6], 0.188 µM (active). The Potency in test [14] was 0.188 µM (active); in [9], 21.3 µM (active); in [13], 21.1 µM (active); in the test with Aromatase (Homo sapiens), 2.11 µM (active). Also, the Potency result in [16] was “inactive”.

For `CC(=O)NC[C@H]1CN(c2ccc(N3CCOCC3)c(F)c2)C(=O)O1`, the Potency result in test [1], in test [4], in [5], in [6], in test [14] and in [7] was “inactive” each time. Further, the Potency entry (in [8]; in test [9]; in test [10]; in test [12]; in [13]; with Aromatase (Homo sapiens)) was “inactive” throughout. Also, in test [11], the Potency is 13.3 µM (active).

Take `O=C(O)c1cc(=O)c2c3nc4ccccc4oc-3cc(=O)c2[nH]1`: the Potency entry in test [1], in test [2], in [4], in test [6], in test [14] and in [7] was “inactive” throughout. Besides, the Potency result (in [9]; in test [13]; in the test with Aromatase (Homo sapiens)) was “inactive” in each case.

As to `CCCCCCCCCCCC[n+]1ccc2ccccc2c1`, the Potency in test [1] is 9.52 µM (active); in test [2] it was 0.298 µM (active); in [3] it was 266 nM (active); in test [4], 3.01 µM (active); in test [5], 5.96 µM (active); in [6], 7.5 µM (active). In addition, the Potency was 3.76 µM (active) in test [14]; 2.13 µM (active) in [9]; 7.5 µM (active) in test [12]; 26.6 µM (active) in test [13]; 10.6 µM (active) in the test with Aromatase (Homo sapiens). In addition, the Potency entry in test [10] was “inactive”.
